The record followed here is PubChem BioAssay (NCI).

Where “and” joins values, the source holds several entries; their conditions need not be identical. Equal values may be shown once. The panel holds about 83,000 compounds, 20% with a hit somewhere; the sample as a whole holds those more often.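 Activity criterion: percent growth below 10, measured after cells in 96-well plates were exposed to a single compound concentration for 48 hours.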 A number with no mark means an inactive call. Calls of active or inactive are those of the source.

The experiment has as its system CCRF-CEM leukemia. Briefly: NCI-60 one-dose screen, 48 h (100 = growth as untreated, 0 = no growth, -100 = all killed). The following applies: 10 µM unless noted. Here is the method: Growth inhibition of the CCRF-CEM human tumor cell line is measured as a screen for anti-cancer activity. Cells are grown in 96 well plates and exposed to the test compound for 48 hours. Compounds are tested at a single concentration, which is 10^-5 M for most compounds. The reported endpoint is percent growth (GI% or GIPRCNT), where numbers from 0 - 100% represent growth inhibition, and numbers from -100% - 0 represent cell death. For example, a value of 40 represents 60% growth inhibition. A value of 0 means no net growth occurred over the course of the experiment. A value of -40 indicates 40% of cells at the beginning of the experiment died by the end of the experiment. A value of -100 means all cells are dead at the end of the experiment.
NCI-60 Human Tumor Cell Lines Screen was performed using the standard one-dose NCI protocol, which is described in more detail at https://dtp.cancer.gov/discovery_development/nci-60/default.htm.
Compounds with GIPRCNT values below 10 were considered active. Activity score was based on GIPRCNT using the following formula: […]
Score is 0 for GIPRCNT values of 100 or above, 50 for GIPRCNT values of 0, and 100 for GIPRCNT values of -100.
On to `Cc1ccccc1-n1c(/C=C\c2ccccn2)nc2ccccc2c1=O`, for which the growth was 29.9%.
In the case of `O=[N+]([O-])c1cc(Cl)c(Cl)cc1Cl` it was 105% and 106%; in that of `CC1(C)N=C(N)N=C(N)N1c1ccc(CCC(=O)Nc2ccc(S(=O)(=O)F)cc2)cc1`, 18.9%; in that of `CCCCn1c(=O)c(C(=O)NCc2ccccc2Cl)c(O)c2ccccc21`, 43.7%.
As to `CCC(=O)C(CC(C)N1CCCCCC1)(c1ccccc1)c1ccccc1` (stereo not given), the growth is 96.1%.
On to `O=C(O)c1ccc(=O)[nH]c1`, for which the growth is 106% and 95.4%.
In the case of `Cc1cc2c(cc1-c1ccnc(/C=C/C(=O)O)c1)C(C)(C)CCC2(C)C`, the growth was 95.7%.
As for `CN1CCc2cc3c(cc2C1O)OCO3` (stereo not given), the figure is 86.8% and 103%; as for `COc1cc(C2C3=C(CCCC3=O)N(CCO)c3cc4c(cc32)CCC4)cc(OC)c1OC` (stereo not given), 20.3%; as for `CCN(CC)CCn1c(=O)n(C)c2ccccc21`, 103%.
In the case of `CN1CCC2(CC1)C(C#N)C(=O)NC(=O)C2C#N` (stereo not given) it was 104%; in that of `CN(C)c1ccc([N+](=O)[O-])c([N+](=O)[O-])c1`, 80.9% and 94.2%.
In the case of `C[C@]12CCc3sc(Nc4ccc(OC(F)(F)F)cc4)nc3C1=CC[C@@H]1[C@@H]2CC[C@]2(C)C(=O)CC[C@@H]12` it was 5.05% (active); in that of `CC12CCC3C4CCC(=O)C=C4CCC3C1CC1CC(=O)OC12` (stereo not given), 102%; in that of `O=C1NC(=O)C(=C/C=C/c2ccccc2)C(=O)N1`, -7.03% (active).
Take `C[C@]12CC[C@H]3[C@@H](C[C@@H]4SC(Nc5ccccc5)=N[C@@]45C/C(=N/O)CC[C@]35C)[C@@H]1CCC2=O`: the growth is 8.6% (active).
As for `O=c1[nH]c(=O)n(Cl)c(=O)n1Cl`, the figure is 101% and 104%; as for `CCCCCCCCCCCCCCCC[n+]1ccccc1`, -69% (active) and -43.7% (active).
Consider `O=NN1CCCCC1`, for which the growth is 104%.
As for `COc1ccc(N)cc1OC`, the figure is 98.6%; as for `OCCNC1CCCCC1`, 103%; as for `Cc1ccc(P(=O)(O)O)cc1`, 114%.
As for `C=C[Se]CC(=O)/C=C/c1ccccc1`, the figure is 47.4%; as for `N#CC(N)c1ccccc1` (stereo not given), 107%; as for `Cc1cc(N)ccc1N`, 69.3%.
In the case of `O=C1c2ccccc2C(=O)N1N1CC1c1ccccc1` (stereo not given) it was 94.7%.
As to `C[N+]1(CC#CC[N+]2(C)CCCC2)CCCC1`, the growth was 107%.
In the case of `CO[C@@H]([CH2][Hg][O]C(=O)c1ccccc1)[C@@H]([CH2][Hg][O]C(=O)c1ccccc1)OC` it was -6.61% (active).
In the case of `Cn1cc(C(=O)C[n+]2ccccc2)c2ccccc21`, the growth is 96.6%.
In the case of `O=C(O)c1cc([N+](=O)[O-])cc([N+](=O)[O-])c1` it was 80.6%; in that of `O=S1(=O)OCCO1`, 94.6%; in that of `COC(=O)[C@@H](C)C[C@H](Cc1ccccc1)NC(=O)c1cccc([C@@H](C[C@H](C(C)C)N(C)C(=O)[C@@H](NC(=O)[C@H]2CCCCN2C)C2CC2)OC(C)=O)n1`, 16%.
In the case of `CC[C@H](C)[C@H](NC(=O)c1cnccn1)C(=O)N(C)[C@H](C[C@@H](OC(C)=O)c1nc(C(=O)N[C@@H](Cc2ccccc2)C[C@H](C)C(=O)OC)cs1)C(C)C` it was 12%; in that of `COc1cc2c(cc1OC)[C@@H]1C(=O)c3ccc4c(c3O[C@@H]1CO2)C[C@H](C(C)C)O4`, 42.6%; in that of `c1ccc(CCN2CCCCC2)nc1`, 83.6%.
As for `CC(C)CCC1C(=O)NC(=O)NC1=O`, the figure is 106%.
In the case of `COc1ccn(C)c(=O)c1C#N`, the growth is 120%.
As for `C[N+]12CCC34C5=CC(=O)C(=O)C=C5[N+]5(C)C(=O)CC6OCC=C(C1)C(CC32)C6C45` (stereo not given), the figure is 102%.
Consider `CC1=C(C)C(=O)O[C@@H]([C@](C)(O)[C@]2(O)CC[C@@]3(O)[C@@H]4C[C@H]5O[C@]56CC=CC(=O)[C@]6(C)[C@H]4CC[C@]23C)C1`, for which the growth was -8.66% (active).
As for `COC(=O)C1=CCCN(C)C1`, the figure is 102%.
